{"source": "PubChem BioAssay (NCI)", "note": "Compounds without any hit were thinned out: in the full panel of roughly 79,000, 15% have a hit. Activity calls are given as the source filed them. No stated cut-off is given here; in the data, active means growth inhibition above about 70%; inactive means the rest.", "data": [{"assay": "NCI Yeast Anticancer Drug Screen. Data for the mec2-1 strain (AID 157)", "conditions": "S. cerevisiae mec2-1 strain, at 50.0 µM, active compounds read high", "protocol": "Growth inhibition of yeast strains with defined genetic alterations is measured as a screen for potential anti-cancer activity. Selected strains with alterations in DNA damage repair or cell cycle control were exposed to compounds and growth inhibition was measured relative to vehicle treated controls. The strain used in this assay is mec2-1", "values": [{"smiles": "CCCOC(=O)c1cc(O)ccc1O", "growth inhibition": "-0.45% (inactive)"}, {"smiles": "COc1cc(C2c3cc4c(cc3OC(N3CCNCC3)C2C)OCO4)cc(OC)c1OC", "note": "(stereo not given)", "growth inhibition": "-42.8% (inactive)"}, {"smiles": "COc1ccc2[nH]c3c4c(ccc3c2c1)C(=O)C=CC4=O", "growth inhibition": "18.3% (inactive)"}, {"smiles": "CCCCCc1cc[n+](CC(=O)c2ccccc2)cc1", "growth inhibition": "0.7% (inactive)"}, {"smiles": "CC(=O)SCC(C)CCl", "note": "(stereo not given)", "growth inhibition": "-47.6% (inactive)"}, {"smiles": "CN(C)c1ccc(N=Nc2cc3c4ccccc4ccc3c3ccccc23)cc1", "growth inhibition": "-10.2% (inactive)"}, {"smiles": "CC1=C(C(=O)Nc2ccccc2)C(c2ccccc2)C(C(=O)Nc2ccccc2)=C(C)N1", "growth inhibition": "2.55% (inactive)"}, {"smiles": "CCCCCCCCOC(=O)CO", "growth inhibition": "-30.1% (inactive)"}, {"smiles": "Cc1c(/C=C\\C(=O)c2ccccc2)c2ccccc2n1C", "growth inhibition": "-18.6% (inactive)"}, {"smiles": "CCOc1ccc(-c2oc(/C=N/NS(=O)(=O)c3ccc(C)cc3)c([N+](=O)[O-])c2-c2ccc(OCC)cc2)cc1", "growth inhibition": "37.5% (inactive)"}, {"smiles": "CC(C)NC(=O)OCc1c(COC(=O)NC(C)C)c(S(C)(=O)=O)n2c1CCC2", "growth inhibition": "-4.7% (inactive)"}, {"smiles": "COC(=O)c1c(-c2ccc3c(c2)OCO3)cn(C)c1C", "growth inhibition": "1.85% (inactive)"}, {"smiles": "CC(CC(=O)Nc1ccccc1)C(=O)O", "note": "(stereo not given)", "growth inhibition": "-7.1% (inactive)"}, {"smiles": "Oc1ccccc1CN1CCOCC1", "note": "(tested in a mixture with another compound)", "growth inhibition": "-7.05% (inactive)"}, {"smiles": "O=C(Nc1nc2ccccc2n1Cc1ccc(Cl)cc1)NC12CC3CC(CC(C3)C1)C2", "growth inhibition": "-6.45% (inactive)"}, {"smiles": "NCCCOCCN1CCN(c2ccccc2)CC1", "growth inhibition": "-27.2% (inactive)"}, {"smiles": "C/C(=C1\\C(=O)Nc2ccccc21)c1cccnc1", "growth inhibition": "-9.25% (inactive)"}, {"smiles": "O=C1NC(=O)c2ccc(Br)c3cccc1c23", "growth inhibition": "18.9% (inactive)"}, {"smiles": "CN(Cc1ccccc1)C(=O)c1ccc(C(=O)N(C)Cc2ccccc2)cc1", "growth inhibition": "-1.65% (inactive)"}, {"smiles": "COc1ccc2c(c1OC)C1=NCCc3cc4c(cc3C1(OC)C2=O)OCO4", "note": "(stereo not given)", "growth inhibition": "0.75% (inactive)"}, {"smiles": "Clc1ccccc1C(Nc1nc2ccccc2s1)Nc1nc2ccccc2s1", "growth inhibition": "0.8% (inactive)"}, {"smiles": "CC1CCCNC1C", "note": "(stereo not given)", "growth inhibition": "-24.1% (inactive)"}, {"smiles": "N#CC(NCCCNC(C#N)c1ccccc1)c1ccccc1", "note": "(stereo not given)", "growth inhibition": "5.05% (inactive)"}, {"smiles": "Cn1c(N)c(N=O)c(=O)n(C)c1=O", "growth inhibition": "-18.8% (inactive)"}, {"smiles": "CCOC(=O)Nc1nc2ccccc2n1CN1CCOCC1", "growth inhibition": "-11.9% (inactive)"}, {"smiles": "[N-]=[N+]=NC1CC(n2ccc(N)nc2=O)OC1CO", "note": "(stereo not given)", "growth inhibition": "13.6% (inactive)"}, {"smiles": "Clc1ccc(/C=C/c2ccc3ccccc3n2)cc1", "growth inhibition": "-11.6% (inactive)"}, {"smiles": "CCOC(=O)C(C)(C(=O)OCC)C(C)Cc1cccc2ccccc12", "note": "(stereo not given)", "growth inhibition": "0.95% (inactive)"}, {"smiles": "COc1ccc(OC)c(NC(=O)Nc2ccc(I)cc2)c1", "growth inhibition": "42% (inactive)"}, {"smiles": "OCCCc1ccccc1", "growth inhibition": "-1.65% (inactive)"}, {"smiles": "COC(=O)C(=O)C(/C=N/C(=S)Nc1ccc(S(=O)(=O)Nc2nccs2)cc1)=C(\\O)c1c(C)[nH]c2ccccc12", "growth inhibition": "23.8% (inactive)"}, {"smiles": "CC(C#N)c1cn(S(=O)(=O)c2ccccc2)c2ccccc12", "note": "(stereo not given)", "growth inhibition": "3.4% (inactive)"}, {"smiles": "CCOC(=O)c1ccc(NCc2cccc([N+](=O)[O-])c2)cc1", "growth inhibition": "-18.5% (inactive)"}, {"smiles": "C/C(CCn1[nH]c(=O)ccc1=O)=N\\N=C(N)N", "growth inhibition": "-13.1% (inactive)"}, {"smiles": "O=C(Cc1ccccc1)Nc1ccc(Br)cc1", "growth inhibition": "15.8% (inactive)"}, {"smiles": "Nc1nc(-c2ccc(F)cc2)cc(-c2cc(-c3ccc(F)cc3)nc(N)n2)n1", "growth inhibition": "-2.75% (inactive)"}, {"smiles": "CCCCCCCCCSc1nc2ccccc2s1", "growth inhibition": "6.25% (inactive)"}, {"smiles": "CCC(=O)OC1CCCCC1C1CCCCC1", "note": "(stereo not given)", "growth inhibition": "-2.35% (inactive)"}, {"smiles": "Cc1c(C)c(C)c(CN2CCC(C)CC2)c(C)c1C", "growth inhibition": "9.85% (inactive)"}, {"smiles": "O=Cc1ccc2c(c1)CC1(Cc3ccccc3C1)C2", "growth inhibition": "-47.8% (inactive)"}]}]}
